Measured values taken from PubChem BioAssay (Tox21).
Records with an inconclusive call do not appear. The source made the active and inactive calls. The call rests on the fitted dose curve; in most records, active means well fitted curve in the direction sought with a large enough effect in the repeat runs; inconclusive means weak or mixed curves; inactive means no such curve, though single readings can be large; an effect the other way counts as inactive or inconclusive.

Key:
[1] = A CellTox Green Cytotoxicity Assay to monitor cytotoxicity in HEK293 cells - 40 hour (AID 1224871); further: nearly all actives have a fitted effect of over 45% in size
Procedure, shortened: (§1)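 HEK293 cells premixed with CellTox Green dye were seeded at 600 cells/well and left 5 h at 37 C/5% CO2 before pin transfer of 23 nL compound in DMSO. Fluorescence from dye bound to dead-cell DNA was read during 40 h treatment.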

[2] = qHTS RealTime-Glo MT Cell Viability Assay in HEK293 cells - 16 hour (AID 1224872); further: top concentration of the series differs between compounds; nearly all actives have a fitted effect of over 50% in size
Procedure, shortened: (§2)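 HEK293 cells seeded with NanoLuc/prosubstrate reagent, rested 5 h at 37 C, then dosed and kept at 37 C up to 40 h. Nonlytic real-time luminescence from viable cells read at 0, 8, 16, 24, 32 and 40 h.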

[3] = qHTS RealTime-Glo MT Cell Viability Assay in HEK293 cells - 40 hour (AID 1224874); conditions: RealTime-Glo luminescence; max response: active compounds read low; further: nearly all actives have a fitted effect of over 50% in size
Procedure, shortened: (§3)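 HEK293 cells mixed with RealTime-Glo reagents (NanoLuc plus cell-permeant prosubstrate) at 600 cells/well, preincubated 5 h at 37 C/5% CO2, then given 23 nL compound in DMSO. Nonlytic luminescence from viable cells was read at 0, 8, 16, 24, 32 and 40 h.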

[4] = A CellTox Green Cytotoxicity Assay to monitor cytotoxicity in HEK293 cells - 24 hour (AID 1224875); further: series mostly up to about 77 µM; nearly all actives have a fitted effect of over 45% in size
Procedure, shortened: as §1

[5] = A CellTox Green Cytotoxicity Assay to monitor cytotoxicity in HepG2 cells - 16 hour (AID 1224876); further: nearly all actives have a fitted effect of over 45% in size
Procedure, shortened: (§4)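 HepG2 cells were seeded together with the CellTox Green dye at 600 cells/well, left 5 h at 37 C/5% CO2, then given compounds in DMSO. Fluorescence from dye bound to dead-cell DNA was read repeatedly over 40 h of treatment at 37 C.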

[6] = qHTS RealTime-Glo MT Cell Viability Assay in HepG2 cells - 32 hour (AID 1224877); further: nearly all actives have a fitted effect of over 55% in size
Procedure, shortened: (§5)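 HepG2 cells (600/well) were dispensed with RealTime-Glo reagents, incubated 5 h at 37 °C, then treated with compounds in DMSO for up to 40 h. Nonlytic NanoLuc luminescence reflecting viable cells was read at each stated time point.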

[7] = A CellTox Green Cytotoxicity Assay to monitor cytotoxicity in HepG2 cells - 24 hour (AID 1224878); further: nearly all actives have a fitted effect of over 45% in size
Procedure, shortened: as §4

[8] = A CellTox Green Cytotoxicity Assay to monitor cytotoxicity in HepG2 cells - 40 hour (AID 1224879); further: nearly all actives have a fitted effect of over 40% in size
Procedure, shortened: as §4

[9] = qHTS RealTime-Glo MT Cell Viability Assay in HEK293 cells - 0 hour (AID 1224880)
Procedure, shortened: as §3

[10] = A CellTox Green Cytotoxicity Assay to monitor cytotoxicity in HEK293 cells - 32 hour (AID 1224881); further: nearly all actives have a fitted effect of over 40% in size
Procedure, shortened: as §1

[11] = A CellTox Green Cytotoxicity Assay to monitor cytotoxicity in HepG2 cells - 0 hour (AID 1224882); further: nearly all actives have a fitted effect of over 35% in size
Procedure, shortened: as §4

[12] = A CellTox Green Cytotoxicity Assay to monitor cytotoxicity in HepG2 cells - 32 hour (AID 1224883); further: nearly all actives have a fitted effect of over 50% in size
Procedure, shortened: as §4

[13] = A CellTox Green Cytotoxicity Assay to monitor cytotoxicity in HEK293 cells - 8 hour (AID 1224884); further: nearly all actives have a fitted effect of over 35% in size
Procedure, shortened: as §1

[14] = qHTS RealTime-Glo MT Cell Viability Assay in HepG2 cells - 16 hour (AID 1224885); further: nearly all actives have a fitted effect of over 50% in size
Procedure, shortened: as §5

[15] = A CellTox Green Cytotoxicity Assay to monitor cytotoxicity in HEK293 cells - 16 hour (AID 1224888); further: nearly all actives have a fitted effect of over 35% in size
Procedure, shortened: as §1

[16] = qHTS RealTime-Glo MT Cell Viability Assay in HepG2 cells - 0 hour (AID 1224889); further: nearly all actives have a fitted effect of over 50% in size
Procedure, shortened: as §5

[17] = A CellTox Green Cytotoxicity Assay to monitor cytotoxicity in HepG2 cells - 8 hour (AID 1224890); further: nearly all actives have a fitted effect of over 45% in size
Procedure, shortened: as §4

[18] = qHTS RealTime-Glo MT Cell Viability Assay in HepG2 cells - 8 hour (AID 1224873); further: nearly all actives have a fitted effect of over 55% in size
Procedure, shortened: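 HepG2 cells (600/well) mixed with RealTime-Glo MT reagent, settled 5 h at 37 C/5% CO2 before compound addition. Nonlytic NanoLuc luminescence from viable-cell prosubstrate reduction read repeatedly during 40 h treatment at 37 C.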

[19] = qHTS RealTime-Glo MT Cell Viability Assay in HEK293 cells - 24 hour (AID 1224886)
Procedure, shortened: as §2

[20] = qHTS RealTime-Glo MT Cell Viability Assay in HEK293 cells - 8 hour (AID 1224887)
Procedure, shortened: as §3
On the % scale 0 is the no-effect control and ±100 the full control effect.

Cc1ccccc1Br
inactive: Potency [1] | Potency [2] | max response [3] 5.36% | Potency [4] | Potency [5] | Potency [6] | Potency [7] | Potency [8] | outcome [9] | Potency [10] | Potency [11] | Potency [12] | Potency [13] | outcome [14] | Potency [15] | Potency [16] | Potency [17]

CCc1cc(S(=O)(=O)O)c2cc(C(C)C)cccc1-2
inactive: Potency [1] | outcome [18] | max response [3] 7.39% | Potency [4] | Potency [5] | Potency [6] | Potency [7] | Potency [8] | outcome [9] | Potency [10] | Potency [11] | Potency [12] | Potency [13] | outcome [14] | Potency [19] | Potency [20] | Potency [15] | Potency [16] | Potency [17]

CCCCCCCCCCCCCCCCCCOCC(O)CO (configuration not stated)
inactive: Potency [1] | Potency [2] | max response [3] -20.9% | Potency [4] | Potency [6] | Potency [8] | outcome [9] | Potency [10] | Potency [13] | outcome [14] | Potency [20] | Potency [15] | Potency [16]

COC(=O)C1=C(C)NC(C)=C(C(=O)OCC(C)=O)C1c1ccccc1[N+](=O)[O-] (configuration not stated)
inactive: Potency [1] | Potency [2] | max response [3] -9.05% | Potency [4] | Potency [5] | Potency [8] | Potency [10] | Potency [11] | Potency [12] | Potency [13] | Potency [19] | Potency [20] | Potency [15]

Nc1cc(N)cc(C(=O)O)c1
inactive: Potency [1] | outcome [18] | max response [3] 8.18% | Potency [4] | Potency [5] | Potency [6] | Potency [7] | Potency [8] | outcome [9] | Potency [10] | Potency [11] | Potency [12] | Potency [13] | outcome [14] | Potency [15] | Potency [16] | Potency [17]

CC(O)CN(CCCN(C)C)CCCN(C)C (configuration not stated)
inactive: Potency [1] | outcome [18] | max response [3] -1.59% | Potency [4] | Potency [5] | Potency [6] | Potency [7] | Potency [8] | outcome [9] | Potency [10] | Potency [11] | Potency [12] | Potency [13] | outcome [14] | Potency [19] | Potency [20] | Potency [16] | Potency [17]

O=C(O)/C=C/c1ccc(Cn2ccnc2)cc1
inactive: Potency [1] | Potency [2] | max response [3] 2.89% | Potency [4] | Potency [5] | Potency [7] | Potency [8] | outcome [9] | Potency [10] | Potency [11] | Potency [12] | Potency [13] | outcome [14] | Potency [19] | Potency [20] | Potency [15] | Potency [16] | Potency [17]

OCc1ccccn1
inactive: Potency [1] | outcome [18] | max response [3] 11.2% | Potency [4] | Potency [5] | Potency [6] | Potency [7] | Potency [8] | outcome [9] | Potency [10] | Potency [11] | Potency [12] | Potency [13] | outcome [14] | Potency [19] | Potency [20] | Potency [16] | Potency [17]

C=CCOCC(O)CS(=O)(=O)O (configuration not stated)
inactive: Potency [1] | outcome [18] | max response [3] -7.7% | Potency [4] | Potency [5] | Potency [6] | Potency [7] | Potency [8] | outcome [9] | Potency [10] | Potency [11] | Potency [12] | Potency [13] | outcome [14] | Potency [19] | Potency [15] | Potency [17]

C[C@H]1O[C@@H](n2cc(F)c(=O)[nH]c2=O)[C@H](O)[C@@H]1O
inactive: Potency [1] | outcome [18] | max response [3] 0.654% | Potency [4] | Potency [5] | Potency [6] | Potency [7] | Potency [8] | outcome [9] | Potency [10] | Potency [11] | Potency [12] | Potency [13] | outcome [14] | Potency [19] | Potency [20] | Potency [15] | Potency [16] | Potency [17]

Cn1cnc2c(=O)[nH]c(N)nc21
inactive: Potency [1] | Potency [2] | max response [3] 15.1% | Potency [4] | Potency [5] | Potency [6] | Potency [7] | Potency [8] | Potency [10] | Potency [11] | Potency [12] | Potency [13] | outcome [14] | Potency [15] | Potency [16] | Potency [17]

CC1=CCC2C(C1)C2(C)C (configuration not stated)
inactive: Potency [1] | Potency [2] | max response [3] 1.81% | Potency [4] | Potency [5] | Potency [6] | Potency [7] | Potency [8] | outcome [9] | Potency [10] | Potency [11] | outcome [14] | Potency [19] | Potency [20] | Potency [15] | Potency [16] | Potency [17]

O=C1C(CCS(=O)c2ccccc2)C(=O)N(c2ccccc2)N1c1ccccc1 (configuration not stated)
inactive: Potency [1] | Potency [2] | max response [3] 1.04% | Potency [4] | Potency [5] | Potency [6] | Potency [8] | outcome [9] | Potency [10] | Potency [11] | Potency [12] | Potency [13] | outcome [14] | Potency [20] | Potency [15] | Potency [16] | Potency [17]

NC(=O)CCCCC1CCSS1 (configuration not stated)
inactive: Potency [1] | Potency [2] | max response [3] 4.59% | Potency [4] | Potency [6] | Potency [7] | Potency [8] | outcome [9] | Potency [10] | Potency [12] | outcome [14] | Potency [19] | Potency [20] | Potency [15] | Potency [16]

CCn1cc(C(=O)O)c(=O)c2cc(F)c(N3CCN(C)CC3)cc21
inactive: cytotoxicity increase [1] -12.2% [at 15.8 µM] | viability change, negative = cytotoxic [18] 2.21% [at 15.8 µM] | max response [3] -1.49% | activity change [4] -4.84% [at 15.8 µM, active compounds read high] | cytotoxicity increase [5] -8.46% [at 15.8 µM] | activity change, negative = cytotoxic [6] 1.05% [at 15.8 µM] | cytotoxicity [7] -13.3% [at 15.8 µM] | cytotoxicity increase [8] -14.4% [at 15.8 µM] | activity change, negative = cytotoxicity [9] 5.85% [at 15.8 µM] | cytotoxicity increase [10] -8.3% [at 15.8 µM] | cytotoxicity [11] -1.13% [at 15.8 µM] | cytotoxicity increase [12] -17.6% [at 15.8 µM] | cytotoxicity increase [13] -3.43% [at 15.8 µM] | activity change, negative = cytotoxic [14] 0.92% [at 15.8 µM] | activity change, negative = cytotoxicity [19] 2.21% [at 15.8 µM] | activity change, negative = cytotoxicity [20] 7.74% [at 15.8 µM] | activity change [15] -0.608% [at 15.8 µM, active compounds read high] | activity change, negative = cytotoxicity [16] 5.05% [at 15.8 µM]
